Measurements as given in PubChem BioAssay (NCI).
Compounds without any hit were thinned out: in the full panel of roughly 83,000, 20% have a hit.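 Results are percent growth after 48 hours of single-concentration exposure. 100 means growth as in untreated cells, lower positive values show inhibition; negative values down to -100 show cell death.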 Values without a mark were called inactive. The source made the active and inactive calls. Rule for the calls: active = growth percent below 10; inactive = the rest.

Tests used:
Assay in all cases: NCI-60 one-dose screen, 48 h (100 = growth as untreated, 0 = no growth, -100 = all killed)
HCT-15 colon = conditions: 10 µM unless noted
HT29 colon = conditions: 10 µM unless noted
SNB-75 CNS = conditions: 10 µM unless noted
SNB-19 CNS = conditions: 10 µM unless noted
U251 CNS = conditions: 10 µM unless noted
PC-3 prostate = conditions: 10 µM unless noted
SK-MEL-5 melanoma = conditions: 10 µM unless noted
UACC-62 melanoma = conditions: 10 µM unless noted
LOX IMVI melanoma = conditions: 10 µM unless noted
SK-MEL-28 melanoma = conditions: 10 µM unless noted
SK-MEL-2 melanoma = conditions: 10 µM unless noted
SN12C renal = conditions: 10 µM unless noted
UO-31 renal = conditions: 10 µM unless noted
TK-10 renal = conditions: 10 µM unless noted
ACHN renal = conditions: 10 µM unless noted
CAKI-1 renal = conditions: 10 µM unless noted
A498 renal = conditions: 10 µM
HL-60(TB) leukemia = conditions: 10 µM unless noted
CCRF-CEM leukemia = conditions: 10 µM unless noted
EKVX NSCLC = conditions: 10 µM unless noted

Compound | growth (HCT-15 colon) | growth (HT29 colon) | growth (SNB-75 CNS) | growth (SNB-19 CNS) | growth (U251 CNS) | growth (PC-3 prostate) | growth (SK-MEL-5 melanoma) | growth (UACC-62 melanoma) | growth (LOX IMVI melanoma) | growth (SK-MEL-28 melanoma) | growth (SK-MEL-2 melanoma) | growth (SN12C renal) | growth (UO-31 renal) | growth (TK-10 renal) | growth (ACHN renal) | growth (CAKI-1 renal) | growth (A498 renal) | growth (HL-60(TB) leukemia) | growth (CCRF-CEM leukemia) | growth (EKVX NSCLC)
CC12CCC(O)CC1=CCC1C2CCC2(C)C(O)CCC12 (stereo not drawn) | 105% | 101% | 88% | 86.7% | 105% | 94.1% | 98.2% | 102% | 99.5% | 106% | 110% | 105% | 98.5% | 105% | 107% | 93.2% | 81.1% | 115% | 94.9% | –
NC1CC2CCCCC2CC1(O)c1ccccc1 (stereo not drawn) | 102% | 102% | 80.9% | 103% | 96.4% | 92.8% | 102% | 105% | 91.9% | 111% | 100% | 101% | 83.9% | 96.6% | 104% | 107% | 89.8% | 91.1% | 96% | –
CC(CC1CCCCC1)NCc1ccccc1 (stereo not drawn) | 94.4% | 93.2% | 100% | 100% | 106% | 88.6% | 99.1% | 93.3% | 83.7% | 103% | 102% | – | 66.2% | 94.2% | – | 99.9% | 89.5% | 111% | 100% | 99.1%
CN1CC(=O)N(O)C1(C)c1cccnc1 (stereo not drawn) | 96.9% | 97.8% | 88.5% | 105% | 102% | 95.8% | 101% | 104% | 97.3% | 103% | 94.6% | 101% | 87.5% | 97.7% | 102% | 95.2% | 97.2% | – | 106% | –
Cc1c(O)c(CN(CCCl)CCCl)cc(CN(CCCl)CCCl)c1O | 82.7% | 70.8% | 78.9% | 99.7% | 81.6% | 65.8% | 91.7% | 89.1% | 77.4% | 102% | 110% | 72.9% | 70.3% | 100% | 42.5% | 17.6% | 92.4% | – | 41.8% | –
CCCCCCCCOC(=O)CCN1CC1 | 101% | 111% | 110% | 112% | 95.6% | 104% | 105% | 109% | 96.9% | 113% | 119% | 106% | 92.8% | 127% | 103% | 98.4% | 84.2% | 149% | 110% | –
CC(C)=CCC/C(C)=C/C=N\N=C(/N)N[N+](=O)[O-] | 97.6% | 97.6% | 89.8% | 99.2% | 93.5% | 97.6% | 98.8% | 95.6% | 94.8% | 114% | 92.9% | 100% | 69.7% | 87.4% | 109% | 84.9% | 83.9% | 113% | 93.3% | –
Clc1cccc(Cl)c1Cl | 101% | 82.8% | 93.8% | 118% | 98.4% | 103% | 105% | 99.8% | 101% | 109% | 74.5% | – | 85.3% | 86.8% | – | – | 107% | – | 96.4% | 95.7%
COc1cc(C=Nc2cc(Cl)cc(Cl)c2)ccc1N(CCCl)CCCl | 96.2% | 81.5% | 84.1% | 89.8% | 86.9% | 63.1% | 93.9% | 82.9% | 78.7% | 104% | 113% | 87.6% | 66.6% | 148% | 63% | 63.3% | 65.2% | 88.1% | 56.4% | –
Cc1cc(N(CCCl)CCCl)ccc1C=Nc1ccc(-c2csc(Cc3ccccc3)n2)cc1 | 76.1% | 88.3% | 50.3% | 81.1% | 62.7% | 53% | 84.1% | 48.6% | 63.2% | 90.5% | 109% | 49% | 30.7% | 84.5% | 50.8% | 25.4% | -45.8% (active) | 30.7% | 33.9% | –
O=[N+]([O-])c1cc([N+](=O)[O-])c(Cl)cc1Cl | -58.4% (active) | -53.3% (active) | -97.7% (active) | 7.75% (active) | -71.3% (active) | -14.7% (active) | 30.1% | -79% (active) | -91.1% (active) | -41.2% (active) | -43% (active) | -89% (active) | -93.9% (active) | -92.9% (active) | -91.5% (active) | -81.2% (active) | 80.1% | -40.4% (active) | -36.3% (active) | –
N/C(=N\N=C\c1ccc(-c2ccccc2)cc1)N[N+](=O)[O-] | 31.6% | 14% | -1.49% (active) | 55.3% | 31.1% | 29.8% | 19.8% | 49.4% | 41.9% | 54% | 47.1% | 53.3% | 45.2% | 44.6% | 52.5% | 27.5% | 5.42% (active) | – | 11.9% | –
C[C@]12CC[C@@H]3c4ccc(Oc5nc(N6CC6)nc(N6CC6)n5)cc4CC[C@H]3[C@@H]1CCC2=O | 37.4% | 19.3% | 30.3% | 48.8% | 31.9% | 53.8% | 5.82% (active) | 18.4% | -63.1% (active) | 63.5% | 56.4% | 21.5% | 28.6% | 59.6% | 16.3% | 10.9% | -18.5% (active) | -35.6% (active) | 3.37% (active) | –
CC1CN1CCCCN1CC1C (stereo not drawn) | 103% | 87% | 81.1% | 109% | 104% | 95% | 107% | 113% | 101% | 100% | 80.6% | 109% | 98.4% | 88.8% | 107% | 102% | 107% | 77.4% | – | –
